# From PubChem BioAssay
# Several values for one entry are separate records, joined by “and”; a condition that tells them apart may be missing. Identical values can stand only once. Some structures have more than one record in an assay (separate samples or runs), and their calls can disagree. Activity calls are given as the source filed them.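 How the source made its calls, unless noted: active means thallium flux through the channel raised or lowered by more than 3 SD from vehicle-only wells, actives on both sides; inactive means the rest.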
# Assays:
# [1] = viability rescue of complex I mutant cybrids, primary screen, cell-based, galactose medium, ATP luminescence (AID 1645843;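 active means z-score of at least 1.8 in each of two replicates, scored against plate mean and spread of sample wells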;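 further: positive z means more ATP and so rescue of galactose-driven cybrid death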); conditions: complex I mutant cybrid cells, 72 h, stronger effect = higher value
# F380Y/beta4 = test: modulators of BK channel variants, profiling panel, selectivity assay, cell-based, U2OS BacMam, thallium flux, beta subunits (AID 1259406); conditions: at 30 µM;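 further: initial slope of Thallos dye fluorescence rise after thallium is added; log ratio against the mean of 0.3% DMSO vehicle wells on the same plate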
# [2] = molecular target: Calcium-activated potassium channel subunit alpha-1 (Homo sapiens) + Leucine-rich repeat-containing protein 26 (Homo sapiens) (UniProt Q12791+Q2I0M4); test: as above; conditions: F380Y/Slo1WT/gamma1, at 30 µM
# Chain of Calcium-activated potassium channel subunit alpha-1 (Homo sapiens) + Leucine-rich repeat-containing protein 26 (Homo sapiens) (Q2I0M4 whole entry, looked up, one chain of several): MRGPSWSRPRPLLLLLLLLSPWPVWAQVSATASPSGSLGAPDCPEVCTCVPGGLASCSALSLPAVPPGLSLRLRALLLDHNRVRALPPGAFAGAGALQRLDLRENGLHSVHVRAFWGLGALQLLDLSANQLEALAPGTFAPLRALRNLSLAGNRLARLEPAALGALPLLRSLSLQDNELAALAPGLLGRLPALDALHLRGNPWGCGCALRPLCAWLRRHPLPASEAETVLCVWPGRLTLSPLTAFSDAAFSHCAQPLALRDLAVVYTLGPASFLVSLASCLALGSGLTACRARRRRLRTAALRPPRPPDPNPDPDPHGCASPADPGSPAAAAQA
# R275C = test: as above; conditions: at 30 µM
# R275C/beta1 = test: as above; conditions: at 30 µM
# R275C/beta2Delta = test: as above; conditions: at 30 µM
# R275C/beta4 = test: as above; conditions: at 30 µM
# R275C/Slo1WT/beta2 = test: as above; conditions: at 30 µM
# [3] = polyglutamine-triggered caspase-3 activation inhibitors, cell-based (AID 1583); conditions: polyglutamine-induced caspase-3 activation, cell assay; stronger effect = higher value;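 tested at 10 µM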
# [4] = suppressors of polyQ aggregation in yeast, 75Q-TubU reporter (AID 1593); conditions: Yeast 75Q polyglutamine aggregation reporter
# [5] = inhibitors of mitochondrial cytochrome c release, biochemical, purified mitochondria (AID 1603); conditions: stronger effect = lower value;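 further: mouse liver mitochondria challenged with calcium chloride; signal normalized to the plate average as 100%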
# [6] = inhibitors of polyQ protein aggregation (AID 1604); conditions: polyglutamine-induced protein aggregation inhibition assay; stronger effect = higher value; tested at 2.5 µM
# [7] = enhancers of glutamate uptake in motor neurons, MN-1 cell line (AID 1612); conditions: MN-1 motor neuron cells, stronger effect = higher value;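 further: tested at 1 µM final; 0% = mean of DMSO vehicle wells on each plate; positive means more glutamate uptake than control and negative means less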
# [8] = Cy5 fluorescence interference with SSB-bound oligo, artefact control for HCV NS3 helicase inhibitor project, biochemical, NIH Clinical Collection, E. coli SSB (AID 743268; call rule not given here)
# [9] = test system: Hepatitis C virus NS3 helicase; test: HCV NS3 helicase inhibitors, primary screen, biochemical, fluorescence polarization, NIH Clinical Collection (AID 743270; call rule not given here); conditions: NS3 helicase binding to Cy5-dT15 DNA, stronger effect = higher value, concentration not given here
# [10] = molecular target: Single-stranded DNA-binding protein (Escherichia coli (strain K12)) (UniProt P0AGE0); test: E. coli SSB displacement from DNA, counter-screen for HCV NS3 helicase inhibitor project, biochemical, fluorescence polarization, NIH Clinical Collection (AID 743271; in the data active means inhibition above about 28%); conditions: stronger effect = higher value, concentration not given here
# [11] = fluorescence interference in NS3h assay format, artefact control for HCV NS3 helicase inhibitor project, biochemical, NIH Clinical Collection (AID 743272; call rule not given here;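 further: HCV NS3 helicase with a Cy5 labelled single stranded DNA probe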); conditions: fluorescence interference counterscreen, stronger effect = lower value
# [12] = LFS_MB_P medulloblastoma growth inhibition, cell-based, chromothripsis tumors, cisplatin or BGB combos (AID 1671449; in the data active means inhibition above about 80%;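 further: cells exposed for 96 hours; 0% = vehicle DMSO and 100% = killing by high DMSO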); conditions: LFS_MB_P medulloblastoma cells
# [13] = HDN33 neuroblastoma growth inhibition, cell-based, chromothripsis tumors, cisplatin or BGB combos (AID 1671450; in the data active means inhibition above about 80%;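 further: cells exposed to compound for four days; 0% = vehicle DMSO and 100% = cell killing by high DMSO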); conditions: HDN33 neuroblastoma cells, stronger effect = higher value
# [14] = HTB85 osteosarcoma cell growth inhibition, synergistic combos for chromothripsis tumors, BGB or cisplatin IC20 combos (AID 1671453; in the data active means inhibition above about 80%;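 further: cells exposed for 96 hours before readout; 0% = vehicle DMSO and 100% = high DMSO killing control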); conditions: HTB85 osteosarcoma cells, drug combinations, stronger effect = higher value
compound,measurement,setting,value
CN[C@H]1CC[C@@H](c2ccc(Cl)c(Cl)c2)c2ccccc21,z-score,[1],-1.29 (inactive) and -1.52 (inactive) and -0.69 (inactive)
same,log fold change Tl+ flux,F380Y/beta4,1.13 (active) and 1.04 (active)
same,log fold change Tl+ flux,[2],0.123 (active) and 0.169 (active)
same,log fold change Tl+ flux,R275C,-0.288 (active) and -0.259 (active)
same,log fold change Tl+ flux,R275C/beta1,0.549 (active) and 0.546 (active)
same,log fold change Tl+ flux,R275C/beta2Delta,-0.0453 (inactive) and -0.0183 (inactive)
same,log fold change Tl+ flux,R275C/beta4,0.997 (active) and 0.996 (active)
same,log fold change Tl+ flux,R275C/Slo1WT/beta2,0.019 (inactive) and -0.2 (active)
NC(=O)c1cnccn1,inhibition,[3],-0.34%
same,score,[4],1.27
same,cytochrome c release ratio,[5],1.22
same,inhibition of aggregation,[6],69.8%
same,glutamate uptake change,[7],25.2%
same,fluorescence ratio,[8],0.1 (active)
same,inhibition,[9],-4.09% (inactive)
same,inhibition,[10],-2.76% (inactive)
same,fluorescence ratio,[11],0.96 (inactive)
same,z-score,[1],0.985 (inactive) and -0.015 (inactive)
same,log fold change Tl+ flux,F380Y/beta4,0.0145 (inactive)
same,log fold change Tl+ flux,[2],-0.0208 (inactive)
same,log fold change Tl+ flux,R275C,-0.0218 (inactive)
same,log fold change Tl+ flux,R275C/beta1,0.0553 (inactive)
same,log fold change Tl+ flux,R275C/beta2Delta,-0.0119 (inactive)
same,log fold change Tl+ flux,R275C/beta4,-0.0116 (inactive)
same,log fold change Tl+ flux,R275C/Slo1WT/beta2,0.0474 (inactive)
CCCCCCNC(=O)n1cc(F)c(=O)[nH]c1=O,fluorescence ratio,[8],1.03 (inactive)
same,inhibition,[9],0.4% (inactive)
same,inhibition,[10],1.44% (inactive)
same,fluorescence ratio,[11],0.97 (inactive)
same,z-score,[1],1.85 (inactive)
same,inhibition,"[12]; at 0.5 µM, stronger effect = higher value",-27.2% (inactive) and -12.2% (inactive)
same,inhibition,"[12]; measured here: combination with BGB IC20, at 0.005 µM",-12% and -29.3%
same,inhibition,"[12]; measured here: combination with BGB IC40, at 0.005 µM",-26.4% and -7.28%
same,inhibition,"[12]; measured here: combination with BGB IC40, at 0.05 µM",-34.3% and -13.5%
same,inhibition,"[12]; measured here: combination with cisplatin, at 0.5 µM, stronger effect = higher value",-48.8% and -55.1%
same,inhibition,"[12]; measured here: combination with cisplatin, at 5 µM, stronger effect = higher value",-34.6% and -25%
same,inhibition,"[13]; BGB combo, at 5 µM",41.9% and 91.3%
same,inhibition,[13]; at 0.5 µM,-22% (inactive) and -3.86% (inactive)
same,inhibition,"[13]; cisplatin combo, at 5 µM",46.1% and 36.7%
same,inhibition,"[13]; measured here: with BGB IC20 combination, at 0.5 µM",-20.7% and 5.65%
same,inhibition,"[13]; measured here: with cisplatin IC20 combination, at 0.5 µM",-11.9% and -1.01%
same,inhibition,"[13]; single agent, at 5 µM",90.7% and 52%
same,inhibition,[14]; at 0.5 µM,-3.88% (inactive) and -24.5% (inactive)
same,inhibition,"[14]; measured here: with BGB IC20, at 0.5 µM",-6.6% and -67.2%
same,inhibition,"[14]; measured here: with BGB IC20, at 5 µM",21% and 3.85%
same,inhibition,"[14]; measured here: with cisplatin IC20, at 0.5 µM",-9.7% and -6.78%
same,inhibition,"[14]; measured here: with cisplatin IC20, at 5 µM",9.85% and 21%
same,inhibition,"[14]; single agent, at 5 µM",31.6% and 31.5%
same,log fold change Tl+ flux,F380Y/beta4,-0.0261 (inactive)
same,log fold change Tl+ flux,[2],-0.0355 (inactive)
same,log fold change Tl+ flux,R275C,-0.0237 (inactive)
same,log fold change Tl+ flux,R275C/beta1,0.00244 (inactive)
same,log fold change Tl+ flux,R275C/beta2Delta,-0.0282 (inactive)
same,log fold change Tl+ flux,R275C/beta4,-0.000915 (inactive)
same,log fold change Tl+ flux,R275C/Slo1WT/beta2,-0.00804 (inactive)
Cc1onc(-c2c(Cl)cccc2Cl)c1C(=O)N[C@@H]1C(=O)N2[C@@H]1SC(C)(C)[C@@H]2C(=O)O,inhibition,[3],12.4%
same,score,[4],1.26
same,cytochrome c release ratio,[5],1.34
same,inhibition of aggregation,[6],56.3%
same,glutamate uptake change,[7],-10.2%
same,fluorescence ratio,[8],0.97 (inactive)
same,inhibition,[9],-2.27% (inactive)
same,inhibition,[10],-0.48% (inactive)
same,fluorescence ratio,[11],1.03 (inactive)
same,z-score,[1],0.54 (inactive)
same,log fold change Tl+ flux,F380Y/beta4,0.00974 (inactive)
same,log fold change Tl+ flux,[2],0.0705 (inactive)
same,log fold change Tl+ flux,R275C,-0.0255 (inactive)
same,log fold change Tl+ flux,R275C/beta1,4.8e-05 (inactive)
same,log fold change Tl+ flux,R275C/beta2Delta,0.00693 (inactive)
same,log fold change Tl+ flux,R275C/beta4,-0.0254 (inactive)
same,log fold change Tl+ flux,R275C/Slo1WT/beta2,-0.0106 (inactive)
NS(=O)(=O)c1cc2c(cc1C(F)(F)F)NC(Cc1ccccc1)NS2(=O)=O (centres undefined),inhibition,[3],23.3%
same,score,[4],1.25
same,cytochrome c release ratio,[5],1.06
same,inhibition of aggregation,[6],66.2%
same,glutamate uptake change,[7],10.7%
same,fluorescence ratio,[8],1.02 (inactive)
same,inhibition,[9],-0.45% (inactive)
same,inhibition,[10],1.05% (inactive)
same,fluorescence ratio,[11],0.99 (inactive)
same,z-score,[1],1.88 (inactive)
same,log fold change Tl+ flux,F380Y/beta4,0.0179 (inactive)
same,log fold change Tl+ flux,[2],-0.0118 (inactive)
same,log fold change Tl+ flux,R275C,0.0405 (inactive)
same,log fold change Tl+ flux,R275C/beta1,0.0248 (inactive)
same,log fold change Tl+ flux,R275C/beta2Delta,0.0558 (inactive)
same,log fold change Tl+ flux,R275C/beta4,-0.00759 (inactive)
same,log fold change Tl+ flux,R275C/Slo1WT/beta2,-0.0386 (inactive)
